Where “and” joins values, the source holds several entries; their conditions need not be identical. Equal entries are not always repeated. Inconclusive results are not listed. Some structures have more than one record in an assay (separate samples or runs), and their calls can disagree. Calls of active or inactive are those of the source. The calls were made as follows: active = hit-call score of the fitted dose curve at least 0.9, where 1 is the maximum; inconclusive = response in the unintended direction; inactive = score below 0.9.

Outcome and AC50 data for 8 compounds are collected here from PubChem BioAssay (EPA / NIEHS).

The nature of test [1]: ATG_M_06_XSP2: Attagene TRANS-FACTORIAL Multi-Species (XSP2) HepG2 Assay for M06 Transcription Factor (Internal Marker) (AID 2283811).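 Also: hits are increases in signal above the DMSO baseline.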 Put shortly: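 Readout: fluorescent reporter-mRNA peaks by capillary electrophoresis after RT-PCR and HpaI digest, scored upward relative to DMSO. Transfected HepG2, 24 h chemical exposure, with 3 nM 6-alpha-fluorotestosterone and 1.5 nM norgestrel added.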

The target of test [2] is chicken Estrogen Receptor (ERa), ESR1 (gene 396099) (UniProt P06212). Kind of test: ATG_chERa_XSP2: Attagene TRANS-FACTORIAL Multi-Species (XSP2) HepG2 Assay for chicken Estrogen Receptor (ERa) (AID 2283817).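 Also: actives raise reporter signal above DMSO so AC50 reflects ER activation.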 In short, it runs like this:
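Readout: fluorescent reporter-transcript fragments resolved by capillary electrophoresis after RT-PCR and HpaI cut. Chicken ERa-Gal4 fusion in transiently transfected HepG2, dosed for 24 h; activity taken as increase over DMSO baseline.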

In test [3] the test system is frog Estrogen Receptor (ER), gene 398734. Put plainly: ATG_frER1_XSP2: Attagene TRANS-FACTORIAL Multi-Species (XSP2) HepG2 Assay for frog Estrogen Receptor (ER) (AID 2283821).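 Also: hits raise reporter mRNA above DMSO baseline so potency means agonist or activator.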 Put shortly:
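Reporter mRNA induction, detected as fluorescence after RT-PCR and capillary electrophoresis, is the endpoint; activity is fitted upward against DMSO. Cells are human liver HepG2 carrying transfected NR-Gal4 chimeras with GAL4-UAS-driven reporters, harvested 24 h post-dosing.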

The subject of test [4] is zebrafish Estrogen Receptor (ER2b), gene 317733. Kind of test: ATG_zfER2b_XSP2: Attagene TRANS-FACTORIAL Multi-Species (XSP2) HepG2 Assay for zebrafish Estrogen Receptor (ER2b) (AID 2283823).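 Also: fitted upward as reporter gain over DMSO so potency reflects activation.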 Put shortly:
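HepG2 human liver cells transiently transfected with multiplexed GAL4-UAS reporter units expressing chimeric NR-Gal4 proteins; compounds dosed for 24 h. Reporter mRNA quantified by RT-PCR, 6-FAM labelling and capillary electrophoresis; gain-of-signal fitted against DMSO baseline.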

Test [5] concerns zebrafish Androgen Receptor (AR), gene 100005148. Kind of test: ATG_zfAR_XSP2: Attagene TRANS-FACTORIAL Multi-Species (XSP2) HepG2 Assay for zebrafish Androgen Receptor (AR) (AID 2283825).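 Also: hits raise reporter mRNA above DMSO so AC50 reflects agonist-type gain.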 Put shortly: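 After 24 h compound exposure in medium with 3 nM 6-alpha-fluorotestosterone plus 1.5 nM norgestrel, HepG2 cells carrying zebrafish AR–GAL4 reporter constructs were assessed for reporter mRNA gain by RT-PCR and capillary electrophoresis.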

Test [6] in a line: ATG_M_32_XSP2: Attagene TRANS-FACTORIAL Multi-Species (XSP2) HepG2 Assay for M19 Transcription Factor (Internal Marker) (AID 2283826). In short, it runs like this: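 Read-out: reporter mRNA quantified by RT-PCR, FAM labeling, HpaI digestion and capillary electrophoresis, 24 h after dosing transfected HepG2 cells. Medium carried 3 nM 6-alpha-fluorotestosterone plus 1.5 nM norgestrel; gain of signal fitted against DMSO.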

In test [7] the target is Estrogen receptor (Homo sapiens) (UniProt P03372). Put plainly: ATG_hERa_XSP2: Attagene TRANS-FACTORIAL Multi-Species (XSP2) HepG2 Assay for human Estrogen Receptor (ERa) (AID 2283827). Put shortly:
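Trans-activation of exogenous human ERa-Gal4 chimera read in HepG2 as reporter transcript after 24 h exposure; medium included 3 nM 6-alpha-fluorotestosterone and 1.5 nM norgestrel. Quantified by RT-PCR with capillary electrophoresis, positive-direction fitting against DMSO.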

The subject of test [8] is frog Estrogen Receptor (ER2), gene 100174814. Kind of test: ATG_frER2_XSP2: Attagene TRANS-FACTORIAL Multi-Species (XSP2) HepG2 Assay for frog Estrogen Receptor (ER2) (AID 2283828). Put shortly:
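Cells were transfected with reporter constructs under GAL4-UAS control, dosed with chemicals for 24 h, then lysed for RNA; the frog ER2-driven reporter mRNA was quantified by capillary electrophoresis of labeled PCR fragments, with activity fitted upward from DMSO.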

For test [9], the target named is Peroxisome proliferator-activated receptor gamma (Homo sapiens) (UniProt P37231). Kind of test: ATG_hPPARg_XSP2: Attagene TRANS-FACTORIAL Multi-Species (XSP2) HepG2 Assay for human Peroxisome Proliferator-activated Receptor gamma (PPARg) (AID 2283829).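 Also: actives raise reporter mRNA above DMSO so AC50 reflects PPARg activation.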 Put shortly: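 Reporter transcripts were measured by RT-PCR, fluorescent labeling, HpaI digestion and capillary electrophoresis, relative to DMSO, 24 h post-dosing. Transiently transfected HepG2 expressed NR-Gal4 chimeras regulating GAL4-UAS reporters; medium contained 3 nM 6-alpha-fluorotestosterone plus 1.5 nM norgestrel.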
Peroxisome proliferator-activated receptor gamma (Homo sapiens), sequence (P37231 whole entry, looked up, the tested form may be a part): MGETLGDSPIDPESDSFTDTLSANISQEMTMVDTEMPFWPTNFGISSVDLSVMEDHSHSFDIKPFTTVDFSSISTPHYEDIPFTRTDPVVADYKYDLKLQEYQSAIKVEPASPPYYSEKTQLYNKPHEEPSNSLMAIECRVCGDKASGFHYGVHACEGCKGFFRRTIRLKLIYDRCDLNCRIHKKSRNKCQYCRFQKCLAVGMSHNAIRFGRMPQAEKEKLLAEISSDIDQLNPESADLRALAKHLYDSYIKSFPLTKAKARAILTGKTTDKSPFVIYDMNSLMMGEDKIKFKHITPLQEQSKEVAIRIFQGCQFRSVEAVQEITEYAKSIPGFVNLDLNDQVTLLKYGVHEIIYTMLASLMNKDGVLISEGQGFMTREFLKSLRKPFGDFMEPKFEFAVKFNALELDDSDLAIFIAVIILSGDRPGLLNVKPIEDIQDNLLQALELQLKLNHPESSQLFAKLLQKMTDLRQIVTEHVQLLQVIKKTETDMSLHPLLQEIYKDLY

Test [10] deals with mouse Peroxisome Proliferator-activated Receptor gamma (PPARg), Pparg (gene 19016) (UniProt P37238). Put plainly: ATG_mPPARg_XSP2: Attagene TRANS-FACTORIAL Multi-Species (XSP2) HepG2 Assay for mouse Peroxisome Proliferator-activated Receptor gamma (PPARg) (AID 2283830).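 Also: hits are gains in reporter mRNA above DMSO so AC50 marks activation.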 In short, it runs like this:
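Multiplexed TRANS reporter readout: after 24 h chemical exposure of transfected HepG2 cells (with 3 nM 6-alpha-fluorotestosterone, 1.5 nM norgestrel present), RNA reverse-transcribed, amplified, 6-FAM-labelled and resolved by capillary electrophoresis; mouse PPARg-Gal4 induction scored against DMSO.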

The test system of test [11] is turtle Estrogen Receptor (ERa), gene 101933533. Put plainly: ATG_trERa_XSP2: Attagene TRANS-FACTORIAL Multi-Species (XSP2) HepG2 Assay for turtle Estrogen Receptor (ERa) (AID 2283812).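 Also: actives raise reporter signal above DMSO so AC50 reflects agonist activity.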 In short, it runs like this: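 Readout is reporter mRNA quantified by RT-PCR with capillary electrophoresis after 24 h compound exposure, increase relative to DMSO. Uses transiently transfected human HepG2 liver cells carrying a chimeric turtle ERa-Gal4 receptor driving GAL4-UAS reporters.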

Test [12] addresses Estrogen receptor beta (Homo sapiens) (UniProt Q92731). Kind of test: ATG_hERb_XSP2: Attagene TRANS-FACTORIAL Multi-Species (XSP2) HepG2 Assay for human Estrogen Receptor (ERb) (AID 2283813).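 Also: actives raise reporter mRNA above DMSO so AC50 reflects agonist induction.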 Put shortly:
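Transient TRANS reporter system in HepG2: after 24 h of chemical, RNA is reverse-transcribed, reporter cDNA amplified, FAM-labelled and sized by capillary electrophoresis. Induction of the human ERb-Gal4 reporter is measured relative to DMSO.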

The target in test [13] is GAL4 Transcription Factor (Internal Marker), GAL4 (gene 855828) (UniProt P04386). Kind of test: ATG_GAL4_XSP2: Attagene TRANS-FACTORIAL Multi-Species (XSP2) HepG2 Assay for GAL4 Transcription Factor (Internal Marker) (AID 2283814).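 Also: GAL4 reporter mRNA background control in MRTU transfected cells not a receptor target.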 Put shortly:
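Background-control readout: gain-of-signal fitted against DMSO. After 24 h exposure of transfected HepG2 (MRTU, GAL4-UAS reporters; 3 nM 6-alpha-fluorotestosterone, 1.5 nM norgestrel present), transcripts quantified by RT-PCR and capillary electrophoresis fluorescence.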

Test [14] has as its system turtle Androgen Receptor (AR), gene 101947425. Put plainly: ATG_trAR_XSP2: Attagene TRANS-FACTORIAL Multi-Species (XSP2) HepG2 Assay for turtle Androgen Receptor (AR) (AID 2283815). Put shortly:
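Reporter transcripts were quantified via RT-PCR and capillary electrophoresis and fitted upward against DMSO. Transiently transfected human HepG2 cells carrying NR-Gal4 chimeras were exposed 24 h, with 3 nM 6-alpha-fluorotestosterone plus 1.5 nM norgestrel added.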

In test [15] the target is zebrafish Estrogen Receptor (ER1), esr1 (gene 259252) (UniProt P57717). Kind of test: ATG_zfER1_XSP2: Attagene TRANS-FACTORIAL Multi-Species (XSP2) HepG2 Assay for zebrafish Estrogen Receptor (ER1) (AID 2283816). Put shortly: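 After 24 h compound exposure, RNA from transfected HepG2 cells was reverse-transcribed and reporter transcripts resolved by capillary electrophoresis. The TRANS format reads exogenous zebrafish ER1-Gal4 chimera activity on GAL4-UAS elements; gain of signal against DMSO.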
zebrafish Estrogen Receptor (ER1), esr1 (gene 259252), sequence (P57717 whole entry, looked up, the tested form may be a part): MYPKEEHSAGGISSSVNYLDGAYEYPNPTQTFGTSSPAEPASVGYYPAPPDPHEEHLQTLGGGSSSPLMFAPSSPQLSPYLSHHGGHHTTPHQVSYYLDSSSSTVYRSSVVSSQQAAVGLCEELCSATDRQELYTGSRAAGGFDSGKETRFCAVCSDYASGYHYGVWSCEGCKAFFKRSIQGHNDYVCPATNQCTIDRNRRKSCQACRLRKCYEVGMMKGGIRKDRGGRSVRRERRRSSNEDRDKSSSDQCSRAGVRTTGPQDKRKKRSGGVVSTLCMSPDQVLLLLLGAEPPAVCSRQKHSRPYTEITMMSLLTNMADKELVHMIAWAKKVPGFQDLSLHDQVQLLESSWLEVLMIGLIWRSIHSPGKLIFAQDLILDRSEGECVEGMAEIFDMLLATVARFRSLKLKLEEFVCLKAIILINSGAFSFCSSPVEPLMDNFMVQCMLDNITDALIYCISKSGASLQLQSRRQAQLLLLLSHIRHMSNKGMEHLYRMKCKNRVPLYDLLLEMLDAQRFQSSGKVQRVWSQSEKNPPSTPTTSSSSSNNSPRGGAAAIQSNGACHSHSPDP

The test system of test [16] is zebrafish Estrogen Receptor (ER2a), gene 317734. Kind of test: ATG_zfER2a_XSP2: Attagene TRANS-FACTORIAL Multi-Species (XSP2) HepG2 Assay for zebrafish Estrogen Receptor (ER2a) (AID 2283818).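 Also: hits raise reporter mRNA so AC50 reflects activation of zebrafish ER2a.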 Put shortly:
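Multiplexed trans-reporter readout: RT-PCR then capillary electrophoresis of reporter transcripts after 24 h compound treatment. Human HepG2 carries transfected zebrafish ER2a-Gal4 chimera; 3 nM 6-alpha-fluorotestosterone plus 1.5 nM norgestrel present. Induction scored against DMSO.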

Test [17] concerns chicken Androgen Receptor (AR), gene 422165. Kind of test: ATG_chAR_XSP2: Attagene TRANS-FACTORIAL Multi-Species (XSP2) HepG2 Assay for chicken Androgen Receptor (AR) (AID 2283819).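 Also: hits raise reporter mRNA above DMSO so potency is for activation.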 Put shortly: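 Readout is reporter mRNA induction via RT-PCR/capillary electrophoresis after 24 h chemical exposure, positive direction relative to DMSO. Transiently transfected HepG2 express chimeric chicken AR–GAL4; AR stimulated by 3 nM 6-alpha-fluorotestosterone and 1.5 nM norgestrel.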

In test [18] the target is AR (gene 367) (UniProt P10275). Put plainly: ACEA_AR_antagonist_80hr: ACEA Biosciences xCELLigence Real-Time Cell Analysis on Androgen Receptor Antagonism for Proliferation (AID 2283787).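 Also: 22Rv1 human prostate cancer cells with growth followed by electrical impedance; hits lower the impedance growth signal relative to DMSO.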 Put shortly: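 Measures real-time proliferation of 22Rv1 prostate cancer cells by electrode impedance at 80 hours after dosing. Test articles ran at eight concentrations (1:4 steps, top 100 uM final) in biological duplicate.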
AR (gene 367), sequence (P10275 whole entry, looked up): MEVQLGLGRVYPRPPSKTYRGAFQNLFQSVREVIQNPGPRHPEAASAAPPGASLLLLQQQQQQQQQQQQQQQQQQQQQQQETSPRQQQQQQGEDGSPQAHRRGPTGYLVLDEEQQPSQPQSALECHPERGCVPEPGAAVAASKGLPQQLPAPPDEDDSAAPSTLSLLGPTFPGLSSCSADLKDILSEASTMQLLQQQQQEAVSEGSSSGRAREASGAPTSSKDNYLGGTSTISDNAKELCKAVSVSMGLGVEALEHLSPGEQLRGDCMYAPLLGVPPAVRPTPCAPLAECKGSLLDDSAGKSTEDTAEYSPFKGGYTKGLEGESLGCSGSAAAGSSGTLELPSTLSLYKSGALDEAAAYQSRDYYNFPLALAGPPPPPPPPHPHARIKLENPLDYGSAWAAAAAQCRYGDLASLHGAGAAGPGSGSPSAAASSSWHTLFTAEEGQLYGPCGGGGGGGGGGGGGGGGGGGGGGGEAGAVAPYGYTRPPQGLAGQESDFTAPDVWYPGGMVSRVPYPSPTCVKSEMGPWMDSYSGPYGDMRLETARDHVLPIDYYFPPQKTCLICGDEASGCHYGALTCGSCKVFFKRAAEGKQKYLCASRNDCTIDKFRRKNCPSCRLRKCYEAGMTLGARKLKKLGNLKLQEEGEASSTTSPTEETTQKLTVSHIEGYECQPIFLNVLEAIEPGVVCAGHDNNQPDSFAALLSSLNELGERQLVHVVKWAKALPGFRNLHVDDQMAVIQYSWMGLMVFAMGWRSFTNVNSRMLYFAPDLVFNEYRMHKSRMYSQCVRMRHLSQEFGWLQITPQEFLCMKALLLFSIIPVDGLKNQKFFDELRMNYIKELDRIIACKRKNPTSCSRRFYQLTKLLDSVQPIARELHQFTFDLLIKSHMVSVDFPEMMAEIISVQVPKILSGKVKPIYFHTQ

Test [19] in a line: ATG_M_19_XSP2: Attagene TRANS-FACTORIAL Multi-Species (XSP2) HepG2 Assay for M32 Transcription Factor (Internal Marker) (AID 2283822). Put shortly:
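Internal background marker in a multi-species nuclear receptor TRANS panel: transfected HepG2 cells exposed 24 h, with 3 nM 6-alpha-fluorotestosterone and 1.5 nM norgestrel present. Readout is RT-PCR of reporter transcripts resolved by capillary electrophoresis, gain-of-signal versus DMSO.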

mouse Peroxisome Proliferator-activated Receptor gamma (PPARg), Pparg (gene 19016), sequence (P37238 whole entry, looked up, the tested form may be a part): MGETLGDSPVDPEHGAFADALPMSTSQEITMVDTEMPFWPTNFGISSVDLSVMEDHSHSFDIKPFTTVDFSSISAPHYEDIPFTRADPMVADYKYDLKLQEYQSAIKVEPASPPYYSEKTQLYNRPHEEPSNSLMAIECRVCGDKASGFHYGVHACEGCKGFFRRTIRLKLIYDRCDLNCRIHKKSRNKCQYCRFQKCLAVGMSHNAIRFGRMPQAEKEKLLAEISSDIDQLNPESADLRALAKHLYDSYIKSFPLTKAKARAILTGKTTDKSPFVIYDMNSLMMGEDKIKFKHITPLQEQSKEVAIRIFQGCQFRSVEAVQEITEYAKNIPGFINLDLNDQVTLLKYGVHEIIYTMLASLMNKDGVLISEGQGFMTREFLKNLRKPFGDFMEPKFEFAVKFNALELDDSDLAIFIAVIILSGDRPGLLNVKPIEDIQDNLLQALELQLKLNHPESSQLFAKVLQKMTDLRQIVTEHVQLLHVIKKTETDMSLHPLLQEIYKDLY
Estrogen receptor (Homo sapiens), sequence (P03372 whole entry, looked up, the tested form may be a part): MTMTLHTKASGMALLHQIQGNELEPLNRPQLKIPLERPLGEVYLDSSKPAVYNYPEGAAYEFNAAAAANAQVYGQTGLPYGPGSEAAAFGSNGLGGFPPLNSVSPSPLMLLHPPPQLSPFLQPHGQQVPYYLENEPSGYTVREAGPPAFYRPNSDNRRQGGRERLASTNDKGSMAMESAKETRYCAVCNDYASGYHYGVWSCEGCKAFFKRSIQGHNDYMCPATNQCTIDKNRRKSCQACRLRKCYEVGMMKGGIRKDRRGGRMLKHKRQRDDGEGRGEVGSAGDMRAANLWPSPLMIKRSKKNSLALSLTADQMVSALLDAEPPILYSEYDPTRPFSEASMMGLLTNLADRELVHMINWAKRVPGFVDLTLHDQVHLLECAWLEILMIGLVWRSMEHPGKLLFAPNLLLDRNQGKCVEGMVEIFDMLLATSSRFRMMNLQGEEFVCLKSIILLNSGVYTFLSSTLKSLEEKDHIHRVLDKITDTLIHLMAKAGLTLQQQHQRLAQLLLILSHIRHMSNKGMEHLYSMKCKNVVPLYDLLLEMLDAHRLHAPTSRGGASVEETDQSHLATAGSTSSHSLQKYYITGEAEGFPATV
chicken Estrogen Receptor (ERa), ESR1 (gene 396099), sequence (P06212 whole entry, looked up, the tested form may be a part): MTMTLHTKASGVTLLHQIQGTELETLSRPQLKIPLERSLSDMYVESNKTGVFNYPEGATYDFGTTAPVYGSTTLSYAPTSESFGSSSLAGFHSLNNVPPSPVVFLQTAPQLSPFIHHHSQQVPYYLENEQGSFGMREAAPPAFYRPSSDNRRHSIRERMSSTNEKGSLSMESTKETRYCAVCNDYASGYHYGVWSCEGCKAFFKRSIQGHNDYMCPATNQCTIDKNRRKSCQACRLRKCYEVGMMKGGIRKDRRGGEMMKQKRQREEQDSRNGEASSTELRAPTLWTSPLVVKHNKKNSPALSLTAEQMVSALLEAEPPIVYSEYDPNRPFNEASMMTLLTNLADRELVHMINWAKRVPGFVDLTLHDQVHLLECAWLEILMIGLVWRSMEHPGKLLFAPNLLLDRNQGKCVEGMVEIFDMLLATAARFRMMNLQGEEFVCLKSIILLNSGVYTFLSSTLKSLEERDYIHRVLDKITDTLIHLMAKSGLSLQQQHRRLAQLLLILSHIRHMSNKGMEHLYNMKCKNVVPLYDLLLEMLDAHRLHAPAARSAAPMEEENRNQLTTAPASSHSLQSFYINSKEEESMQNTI
Estrogen receptor beta (Homo sapiens), sequence (Q92731 whole entry, looked up, the tested form may be a part): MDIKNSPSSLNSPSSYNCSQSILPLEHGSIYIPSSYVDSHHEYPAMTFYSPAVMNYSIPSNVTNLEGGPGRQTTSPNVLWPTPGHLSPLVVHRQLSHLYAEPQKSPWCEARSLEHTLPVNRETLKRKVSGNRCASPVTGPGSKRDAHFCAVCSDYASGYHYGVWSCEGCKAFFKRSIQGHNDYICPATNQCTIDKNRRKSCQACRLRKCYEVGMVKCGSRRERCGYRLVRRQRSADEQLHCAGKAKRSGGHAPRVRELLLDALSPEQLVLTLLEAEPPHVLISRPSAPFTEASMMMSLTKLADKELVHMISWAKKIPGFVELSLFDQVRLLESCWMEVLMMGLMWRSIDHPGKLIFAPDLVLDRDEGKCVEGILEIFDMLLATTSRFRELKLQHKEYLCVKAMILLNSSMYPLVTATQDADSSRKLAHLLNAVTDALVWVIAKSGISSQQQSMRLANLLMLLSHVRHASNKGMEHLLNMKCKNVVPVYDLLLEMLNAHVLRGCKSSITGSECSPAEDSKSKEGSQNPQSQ

With `[Cl][Sn]([c]1ccccc1)([c]1ccccc1)[c]1ccccc1`, the outcome in test [1], in test [2], in test [4], in test [5], in test [6] and in test [7] was inactive. Also, the outcome in test [8] was inactive. The AC50 in test [3] is 925 nM (active); in test [9], 41 nM (active); in [10], 0.184 µM (active).
In the case of `CCOP(=S)(OCC)O/N=C(\C#N)c1ccccc1`, the compound was called inactive in test [1], in test [12], in test [13], in [14], in [15] and in test [16]. The compound was called inactive in test [17] and in test [3]. Further, the AC50 in test [11] was 7.97 µM (active) and 2.27 µM (active); in test [15], 6.85 µM (active); in test [2], 6.64 µM (active) and 5.37 µM (active); in test [16] it was 4.38 µM (active); in test [17] it was 17.8 µM (active); in test [4], 19 µM (active) and 8.31 µM (active). The concentration at half-maximal activity (AC50) in [8] was 16.1 µM (active) and 2.28 µM (active); in [9], 27.4 µM (active) and 10.3 µM (active); in test [10] it was 22.4 µM (active) and 15.5 µM (active).
As to `CC(O)(CS(=O)(=O)c1ccc(F)cc1)C(=O)Nc1ccc(C#N)c(C(F)(F)F)c1` (stereo not drawn), the call in [1], in [11], in [12], in test [15], in test [2] and in test [16] was inactive. Besides, the outcome in test [3], in test [4], in test [7], in test [8], in test [9] and in test [10] was inactive. For the same compound, the AC50 in test [4] was 50.4 µM (active); in test [10], 46.2 µM (active).
As for `O=C(N[C@H]1CN2CCC1CC2)c1ccc2c(c1)OCCO2`, the result in test [18] was inactive.
Same read-out and setting: next, `N#CCC#N`: “inactive”.
With `Cc1cc(Cl)ccc1OCCCC(=O)O`, the call in [18] was inactive.
As to `O=C(NC(=O)c1c(F)cccc1F)Nc1cc(Cl)c(OC(F)(F)C(F)C(F)(F)F)cc1Cl` (stereo not drawn), the AC50 in [18] was 6.32 µM (active).
`O=c1oc2ccccc2c(O)c1C(CC(O)c1ccc(-c2ccc(Br)cc2)cc1)c1ccccc1` (stereo not drawn): the call in test [15], in test [17], in test [19], in test [4], in [6] and in test [8] was inactive. The AC50 in test [9] is 1640 nM (active); in test [10], 2.5 µM (active).

As a reminder, the AC50 is the midpoint of the concentration-response curve, whichever way the signal moves.
